In the library only some 19% were active in any assay of this set; here they are far more common.
HT1080 IDH1KD tx: HT-1080 IDH1 knockdown cell toxicity (counter line); HT-1080 IDH1 knockdown viability, ATP luminescence, 48 h; Potency, µM (doses to about 46.1 µM), inactives show at the top dose activity, negative = toxicity, most hits filed as cytotoxic; 2% of 360,000 active; AID 686971;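 also: potency is read from the fitted curve at half-maximal effect; 0% = DMSO wells and -100% = cell-free medium wells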
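Luminescent ATP read-out (CellTiter-Glo, 10 min at room temperature) after 48 h compound exposure at 37 °C gave viability of IDH1-knockdown HT-1080 cells. Activity was normalised to DMSO and cell-free wells, then fitted as concentration-response curves.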
DT40 TDP1 CPT: DT40-hTDP1 cell growth loss with CPT; AID 686979; 12% of 420,000 active; Potency, µM (top dose mostly 46.2 µM), inactives show top-dose activity change, negative = growth inhibition, hits mostly inhibitors; chicken DT40 Tdp1-/-;hTDP1 cells + 20 nM CPT, ATP luminescence, 48 h; also: potency is read from the fitted curve at half-maximal effect; nearly all actives have a fitted effect of over 55% in size
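Chicken DT40 Tdp1-/- cells complemented with human TDP1, 400 cells/well, exposed to compounds plus 20 nM camptothecin for at least 48 h at 37 C; viability read as ATP content by CellTiter-Glo luminescence.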
DT40 TDP1 no CPT: qHTS for Inhibitors of human tyrosyl-DNA phosphodiesterase 1 (TDP1): qHTS in cells in absence of CPT; DT40 Tdp1-/- hTDP1 cells, no CPT, ATP luminescence, 48 h; Potency, µM (top dose mostly 46.2 µM), inactives show at the highest dose activity change, negative = growth inhibition, actives largely listed as inhibitors; 15% of 420,000 active; also: potency is read from the fitted curve at half-maximal effect; nearly all actives have a fitted effect of over 55% in size
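A cellular qHTS used chicken DT40 cells lacking endogenous Tdp1 but carrying stably transfected human TDP1. Compounds were applied without camptothecin, and cell growth kinetics were judged by ATP-dependent luminescence after ≥48 hr.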
ELG1 repair inh: ELG1-dependent DNA repair inhibition. HEK293T ELG1-luciferase reporter, luminescence, 16 h; DNA damage induced by 5-fluorouridine. Potency, µM (top dose mostly 46.1 µM), for the others: at the highest dose activity change, negative = inhibition, usual class: inhibitors. 2.3% of 330,000 active; also: potency is read from the fitted curve at half-maximal effect; nearly all actives have a fitted effect of over 55% in size
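DMSO vehicle served as the neutral condition. Each well held 2,000 cells given 5-fluorouridine plus compound; after 16 hr at 37 °C/5% CO2, ONE-Glo was added and luciferase measured 30 min later.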
HT1080NT lethal: kills 2HG-producing HT-1080-NT fibrosarcoma cells; Potency, µM (top dose mostly 46.1 µM), without a hit: at the highest dose activity, negative = less viability, usual class: cytotoxic; HT-1080-NT fibrosarcoma viability, CellTiter-Glo ATP luminescence, 48 h; AID 686970; 1.6% of 360,000 active;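 also: NT is the 2HG producing partner of a matched IDH1 knockdown line; potency is read from the fitted curve at half-maximal effect; 0% = DMSO-treated cells and -100% = media-only wells without cells; nearly all actives have a fitted effect of over 55% in size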
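Read-out is CellTiter-Glo luminescence after 10 minutes at room temperature, following 48 hours' compound treatment of HT-1080-NT cells (750 cells/well, RPMI, 5% FBS, 37 degrees C).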
IL-1B inflam inh: inflammasome signaling inhibition, IL-1 beta readout; THP-1 LPS/ATP IL-1B secretion, AlphaLISA, 16 h; active compounds read low; activity change, % at 57.5 µM; 4.7% of 360,000 active; AID 743279; in the data active = activity change below about -50%; inconclusive = mostly about -30% to -49%
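THP-1 cells pretreated 1 hr with compounds (up to 57.5 uM final), then stimulated with LPS (250 ng/mL final) plus ATP (1.25 mM final); secreted IL-1B measured by AlphaLISA after 16 hr, decreased signal indicating inhibition.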
Starred values were filed as active, the others as inactive; ? = inconclusive; / = no result shown; [ ] = dose if it differs, or a comment. Unless noted, calls follow the shape of the dose curve; as a rule, active = well fitted curve in the direction sought with a large enough effect; inconclusive = small, poorly fitted or top-dose-only effect, or another doubt; inactive = no such curve, though single readings can be large; an effect the other way counts as inactive or inconclusive. Unless noted, % is scaled to controls: 0 for no effect and ±100 for the full control effect.

SMILES	HT1080 IDH1KD tx	DT40 TDP1 CPT	DT40 TDP1 no CPT	ELG1 repair inh	HT1080NT lethal	IL-1B inflam inh
O=C(Nc1ccncc1)Nc1cccc(Cl)c1Cl	-21.3%	23.1µM*	?	6.9%	-23.8%	-21.7
Cc1ccc(C2=NN(S(C)(=O)=O)C(c3ccc4c(c3)OCO4)C2)cc1 (stereo not drawn)	2.0%	20.6µM*	13µM*	?	2.4%	9.9
OCC1(CCc2ccccc2)CCCN(CCCC(F)(F)F)C1 (stereo not drawn)	-8.5%	-10.6%	0.2%	9.1%	-4.3%	-9.6
Cc1ccc(Cl)cc1N1CCN(C(=O)c2ccc3nc(N4CCC(C)CC4)sc3c2)CC1	/	20.6µM*	20.6µM*	/	/	/
Cc1ccc(S(=O)(=O)N2C[C@H]3C(=O)C[C@@H](c4ccccc4F)N(S(=O)(=O)c4ccc(C)cc4)[C@H]3C[C@H]2c2ccccc2F)cc1	2.9%	8.2µM*	10.3µM*	/	12.3%	-20.7
Cc1ccc2c(c1)c(=O)c(C(=O)c1ccncc1)cn2CC(=O)Nc1ccc(C(C)C)cc1	/	-19.5%	-18.5%	/	/	/
Cc1ccc(OCC(=O)Nc2ccccc2C(=O)OCc2cc(=O)n3c(C)csc3n2)cc1	/	16.4µM*	20.6µM*	/	/	/
Cc1ccc(S(=O)(=O)c2cn(C)c3cc(N4CCN(c5ccccc5)CC4)c(F)cc3c2=O)cc1	/	?	7.31µM*	/	/	/
Nc1ccccc1Nc1nc2ccccc2[nH]1	-28.3%	?	25.9µM*	6.9%	-29.7%	-15.0
O=C(NC12CC3CC(CC(C3)C1)C2)c1ccc(Br)o1	-24.1%	-7.6%	?	14.1%	-10.8%	15.5
Cc1ccc(C)c(N2CCN(c3ccncc3N)CC2)c1	-4.6%	18.4µM*	13µM*	-11.9%	-9.6%	-3.3
CC1CC(C)CN(C(=O)C(C)N(C)CC(=O)Nc2ccc(Cl)cc2)C1 (stereo not drawn)	-8.7%	16.4µM*	14.6µM*	?	-21.8%	0.0
O=C(NNc1c2ccccc2nc2ccccc12)c1ccc(O)cc1	-19.6%	13µM*	?	?	-7.1%	-21.6
Nc1cc(N2CCCCC2)nc(N)[n+]1OS(=O)(=O)[O-]	/	-5.2%[92.5 µM]	3.7%[92.5 µM]	/	/	/
CCOc1ccccc1CNC(=O)C1=C(C)C(=O)OC12CCN(C(C)=O)CC2	/	4.3%	-9.8%	/	/	/
CC[n+]1c(/C=C/Nc2ccccc2)oc2ccccc21	?	14.6µM*	14.6µM*	-23.9%	-23.8%	-26.6
CSc1ncccc1C(=O)N1CCCC(Nc2ccc(C)c(C)c2)C1 (stereo not drawn)	4.6%	?	-32.0%	-1.2%	-5.4%	2.1
NC(=O)C1CC(=O)N(c2ccc(OCc3ccccc3Cl)cc2)C1 (stereo not drawn)	6.5%	?	10.8%	?	6.5%	25.0
CCc1ccc(-n2nc(CO)c(C(=O)NCCCc3ccccc3)n2)cc1	/	-7.3%	-14.8%	/	/	/
